# Earlier results as cited in PubChem BioAssay AID977611.
# Hit rate of the full screen: of about 3,900 compounds, about 3,900 (100%) were called active. Cut-off not given; nearly all actives show Kd up to about 4200 µM. The set was probably picked from earlier hits. This is one part of the list. Where a SMILES comes first, the peptide text is derived from it. Non-standard residues stand in square brackets, D forms with d. Square brackets hold non-standard residues; d marks the D form. Residues, ends and D or L forms follow the SMILES beside them. Peptide text beside a SMILES is read from it. [ ]: non-standard residue; d: D form. Thr(P(OH)3+) = C[C@@H](O[P+](O)(O)O)[C@H](N)C(=O)O; Lys(Me3) = C[N+](C)(C)CCCC[C@H](N)C(=O)O; Orn(CH(NH2)2) = NC(N)NCCC[C@H](N)C(=O)O; Lys(Me2) = CN(C)CCCC[C@H](N)C(=O)O
# Assay: PubChem AID 977611
# Conditions: PDB protein-ligand complexes, literature Kd
molecule,measurement,setting,value
N[C@@H](CCC(=O)N[C@@H](CS)C(=O)NCC(=O)O)C(=O)O,Kd,"protein: mitochondrial ABC transporter, Atm1, PDB entry 4myh",23 µM (active)
same,Kd,"protein: protein yqjG, PDB entry 4g0l",6.5 µM (active)
CNC(CSSC[C@H](NC(=O)CC[C@H](N)C(=O)O)C(=O)NCC(=O)O)C(=O)NCC(=O)O (some centres undefined),Kd,"protein: PUTATIVE AMINO ACID BINDING PROTEIN, PDB entry 4c0r",12.2 µM (active)
H-SQEKFFQELFDS-OH,Kd,"protein: Peroxisomal Membrane Anchor Protein Pex14, PDB entry 2w85",9.17 µM (active)
CC(C)C[C@H](NC(=O)[C@H](CC(C)C)NC(=O)[C@H](CCC(=O)O)NC(=O)[C@@H](N)CO)C(=O)N[C@@H](CCCCN)C(=O)N[C@@H](Cc1ccc(O)cc1)C(=O)N[C@@H](CC(C)C)C(=O)N[C@H](C(=O)N[C@H](C(=O)O)[C@@H](C)O)[C@@H](C)O (H-SELLKYLTT-OH),Kd,"protein: the ligand binding domain (LBD) of the estrogen-related receptor ? (ERR?, NR3B1), PDB entry 1xb7",0.6 µM (active)
NS(=O)(=O)c1ccc(CNc2ncnc(NCc3ccccc3)c2[N+](=O)[O-])cc1,Kd,"protein: human carbonic anhydrase II, PDB entry 3mhm",0.1 µM (active)
CC(C)[C@H](NC(=O)[C@H](CCCC[N+](C)(C)C)NC(=O)[C@H](CO)NC(=O)[C@H](CCCN=C(N)N)NC(=O)[C@H](C)NC(=O)[C@H](C)NC(=O)[C@@H](N)CCCN=C(N)N)C(=O)O (tested in a mixture with another compound) (H-RAARS[Lys(Me3)]V-OH),Kd,"protein: Chromodomain-helicase-DNA-binding protein 1 CHD1, PDB entry 4nw2",29 µM (active)
CC(C)[C@H](NC(=O)[C@H](CCCCN(C)C)NC(=O)[C@H](CO)NC(=O)[C@H](CCCN=C(N)N)NC(=O)[C@H](C)NC(=O)[C@@H](NC(=O)[C@@H](N)CCCN=C(N)N)[C@@H](C)O)C(=O)O (H-RTARS[Lys(Me2)]V-OH),Kd,"protein: Chromodomain-helicase-DNA-binding protein 1 CHD1, PDB entry 4o42",22 µM (active)
CC[C@H](C)[C@H](NC(=O)[C@@H](N)CC(N)=O)C(=O)N[C@H](C(=O)N[C@@H](CCC(N)=O)C(=O)N1CCC[C@H]1C(=O)N[C@H](C(=O)N[C@@H](CCC(N)=O)C(=O)N[C@@H](CCC(N)=O)C(=O)N[C@@H](CO)C(=O)N[C@H](C(=O)O)[C@@H](C)O)[C@@H](C)O[P+](O)(O)O)[C@@H](C)O[P+](O)(O)O (H-NI[Thr(P(OH)3+)]QP[Thr(P(OH)3+)]QQST-OH),Kd,"protein: the yeast Dun1 FHA domain, PDB entry 2jql",0.3 µM (active)
CC[C@H](C)[C@H](NC(=O)[C@@H](N)CC(N)=O)C(=O)N[C@H](C(=O)N[C@@H](CCC(N)=O)C(=O)N1CCC[C@H]1C(=O)N[C@H](C(=O)N[C@@H](CCC(N)=O)C(=O)N[C@@H](CCC(N)=O)C(=O)N[C@@H](CO)C(=O)N[C@H](C(=O)O)[C@@H](C)O)[C@@H](C)O)[C@@H](C)O[P+](O)(O)O (H-NI[Thr(P(OH)3+)]QPTQQST-OH),Kd,"protein: Rad53 FHA1 domain, PDB entry 2jqi",10 µM (active)
Cn1c[n+]([C@@H]2O[C@H](CO[P+](O)(O)O[P+](O)(O)O[P+](O)(O)O)[C@@H](O)[C@H]2O)c2c1C(=O)NC(N)N2 (some centres undefined),Kd,"protein: rRNA N-glycosidase, PDB entry 4emr",0.0321 µM (active)
Cn1c[n+]([C@@H]2O[C@H](CO[P+](O)(O)O[P+](O)(O)O)[C@@H](O)[C@H]2O)c2c1C(=O)NC(N)N2 (some centres undefined),Kd,"protein: rRNA N-glycosidase, PDB entry 4emf",0.0839 µM (active)
C[C@H]1COCCN1C[C@H]1CN(S(=O)(=O)c2cccs2)CCN1c1ccc([C@@](C)(O)C(F)(F)F)cc1,Kd,"protein: Glucokinase regulatory protein, PDB entry 4ly9",0.007 µM (active)
COC(=O)c1cc(Nc2ncnc3[nH]ccc23)ccc1Br,Kd,"protein: TAU-TUBULIN KINASE 1, PDB entry 4btm",4.1 µM (active)
CC[C@H](C)[C@H](NC(=O)[C@H](C)NC(=O)[C@H](CCC(=O)O)NC(=O)[C@H](CCCNC(N)N)NC(=O)[C@H](CC(C)C)NC(=O)[C@H](Cc1ccc(O)cc1)NC(=O)[C@H](CCCNC(N)N)NC(=O)[C@H](CC(=O)O)NC(=O)[C@H](CC(=O)O)NC(=O)[C@@H](N)CC(=O)O)C(=O)N[C@@H](CCC(N)=O)C(=O)N[C@@H](CCC(=O)O)C(=O)N[C@@H](Cc1ccc(O)cc1)C(=O)N[C@@H](CC(=O)O)C(=O)N[C@@H](CC(N)=O)C(=O)N[C@H](C(=O)N[C@@H](C)C(=O)N[C@@H](CCCCN)C(=O)O)[C@@H](C)CC (H-DDD[Orn(CH(NH2)2)]YL[Orn(CH(NH2)2)]EAIQEYDNIAK-OH),Kd,"protein: N terminal domain of Harmonin, PDB entry 2kbr",25.4 µM (active)
CC[C@H](C)[C@H](NC(=O)[C@H](CC(C)C)NC(=O)[C@H](CCCNC(N)N)NC(=O)[C@@H](N)CC(N)=O)C(=O)N[C@@H](CC(C)C)C(=O)O (H-N[Orn(CH(NH2)2)]LIL-OH),Kd,"protein: Chaperone protein DnaK, PDB entry 4ezy",2.26 µM (active)
CC[C@H](C)[C@H](NC(=O)[C@@H](N)CCCNC(N)N)C(=O)N[C@@H](CCC(N)=O)C(=O)N[C@@H](CCCNC(N)N)C(=O)N[C@@H](CC(N)=O)C(=O)N[C@@H](CCCCN)C(=O)N[C@@H](C)C(=O)N[C@@H](C)C(=O)N[C@@H](C)C(=O)N[C@@H](CC(C)C)C(=O)N[C@@H](CC(C)C)C(=O)N[C@@H](CCCNC(N)N)C(=O)N[C@@H](CC(C)C)C(=O)N[C@@H](C)C(=O)N[C@@H](C)C(=O)N[C@@H](CCCNC(N)N)C(=O)O (H-[Orn(CH(NH2)2)]IQ[Orn(CH(NH2)2)]NKAAALL[Orn(CH(NH2)2)]LAA[Orn(CH(NH2)2)]-OH),Kd,"protein: RPA32(C-terminal domain of Replication protein A,172-270), PDB entry 1dpu",1 µM (active)
CC[C@H](C)[C@H](NC(=O)[C@H](CC(N)=O)NC(=O)[C@H](CCSC)NC(=O)[C@@H](N)CCCNC(N)N)C(=O)N[C@@H](CCC(N)=O)C(=O)N[C@@H](CCSC)C(=O)N[C@@H](CC(C)C)C(=O)N[C@@H](CC(C)C)C(=O)N[C@@H](CCC(=O)O)C(=O)N[C@@H](C)C(=O)N[C@@H](C)C(=O)N[C@@H](CC(=O)O)C(=O)N[C@@H](Cc1ccc(O)cc1)C(=O)N[C@@H](CC(C)C)C(=O)N[C@@H](CCC(=O)O)C(=O)N[C@@H](CCCNC(N)N)C(=O)O (H-[Orn(CH(NH2)2)]MNIQMLLEAADYLE[Orn(CH(NH2)2)]-OH),Kd,"protein: mammalian Sin3A PAH2 domain, PDB entry 1g1e",0.029 µM (active)
same,Kd,"protein: mammalian mSin3A (mSin3A) PAH2 domain, PDB entry 1s5q",5.2 µM (active)
